The values that follow come from PubChem BioAssay (EPA / NIEHS).

Assay [1] concerns the target Myc proto-oncogene protein (Homo sapiens) (UniProt P01106). The experiment in a line: ATG_Myc_CIS: Attagene CIS-FACTORIAL HepG2 Assay for human Myelocytomatosis (Myc) Proto-Oncogene Transcription Factor (AID 2282990). Particulars: HepG2, Attagene cis-reporter transcription factor activity; actives raise or lower the signal. In outline: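 HepG2 cells transiently transfected with multiple cis-promoter-driven reporter transcription units, so endogenous TF activity is read. After 24 h compound exposure, reporter mRNA was quantified by RT-PCR, 6-FAM labelling, HpaI digestion and capillary electrophoresis; bidirectional fit versus DMSO.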

The nature of assay [2]: ATG_NF_kB_CIS: Attagene CIS-FACTORIAL HepG2 Assay for human Nuclear Factor Kappa B (NF-kB) (AID 2282991). Particulars: HepG2 Attagene cis-factorial NF-kB reporter mRNA; actives raise or lower the signal. In outline: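 Transient MRTU transfection of human HepG2 liver cells → 24 h chemical exposure → total RNA, oligo(dT) RT → PCR, 6-FAM primer extension, HpaI digest 2 h 37 C → CE fragment analysis. Bidirectional fitting, DMSO negative control.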

Assay [3] in a line: ATG_NRF2_ARE_CIS: Attagene CIS-FACTORIAL HepG2 Assay for human Nuclear Factor Erythroid 2 Related Factor 2 (NFR2) response to Antioxidant Response Elements (ARE) (AID 2282992).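 For AC50: reporter mRNA level measured by RT-PCR and capillary electrophoresis fluorescence.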 Particulars: HepG2 Attagene ARE/NRF2 reporter, transcription factor activity; actives raise or lower the signal. In outline: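 HepG2 cells transiently transfected with multiplexed cis-element reporter constructs, 24 h after chemical dosing; reporter mRNA quantified by RT-PCR, fluorescent primer extension, HpaI digestion and capillary electrophoresis. Bidirectional fit relative to DMSO.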

Assay [4] can be described thus: ATG_Oct_MLP_CIS: Attagene CIS-FACTORIAL HepG2 Assay for human Octamer-Binding Transcription Factor (Oct) (AID 2282993). Particulars: HepG2 Attagene cis-factorial Oct reporter, mRNA; actives raise or lower the signal. An outline of the steps: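 Readout is reporter transcript level from RT-PCR with fluorescent primer extension and capillary electrophoresis, fitted in both directions against DMSO. Transfected HepG2 reporter units report endogenous factor activity after 24 h dosing.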

The target of assay [5] is Cellular tumor antigen p53 (Homo sapiens) (UniProt P04637). Briefly: ATG_p53_CIS: Attagene CIS-FACTORIAL HepG2 Assay for human p53 Transcription Factor (AID 2282994). Particulars: HepG2 p53 cis-element reporter, Attagene mRNA; actives raise or lower the signal. An outline of the steps:
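HepG2 cells transiently transfected with cis-regulated multiple reporter transcription units, dosed 24 h. Reporter mRNA measured by RT-PCR, 6-FAM primer extension, HpaI digestion and capillary electrophoresis; bidirectional fit relative to DMSO.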

The nature of assay [6]: BSK_3C_uPAR: BioMAP Diversity Plus: 3C Assay for Urokinase-type plasminogen activator receptor (uPAR) Biomarker Activity (AID 2282998). Particulars: BioMAP 3C HUVEC, uPAR biomarker ELISA; actives raise or lower the signal. An outline of the steps:
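Cell-surface uPAR on HUVEC (3C system) read by ELISA at 24 h post-treatment, with DMSO as baseline and fitting in both directions. Parallel cultures stained with SRB to flag overt cytotoxicity.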

Assay [7] is described as follows: BSK_3C_VCAM1: BioMAP Diversity Plus: 3C Assay for Vascular cell adhesion molecule 1 (VCAM1) Biomarker Activity (AID 2282999). Particulars: BioMAP 3C HUVEC, VCAM1 ELISA, cytokine-stimulated; actives raise or lower the signal. In outline:
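Human umbilical vein endothelial cells were dosed with compound for 24 h, after which cell-surface VCAM-1 was quantified by ELISA. Bidirectional curve fitting used DMSO as negative control and activity baseline.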

Assay [8] is described as follows: BSK_4H_Eotaxin3: BioMAP Diversity Plus: 4H Assay for Eotaxin 3 Biomarker Activity (AID 2283000).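 For outcome: CCL26 protein level quantified by ELISA in parallel with SRB cytotoxicity check.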 Particulars: primary human endothelial cells (HUVEC); actives raise or lower the signal. An outline of the steps:
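Readout is Eotaxin-3 (CCL26) level by ELISA in primary human umbilical vein endothelial cells harvested 24 h after chemical exposure; activity fitted in both directions against DMSO control.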

For assay [9], the target named is human Peroxisome Proliferator-activated Receptor alpha (PPARa), PPARA (gene 5465) (UniProt Q07869). Briefly: ATG_PPARa_TRANS: Attagene TRANS-FACTORIAL HepG2 Assay for human Peroxisome Proliferator-activated Receptor alpha (PPARa) (AID 2283001; active = hit-call score of the fitted dose curve at least 0.9, where 1 is the maximum). An outline of the steps: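 HepG2 cells transiently transfected with multiplexed GAL4-UAS reporter units and chimeric NR-Gal4 constructs were dosed for 24 h. Reporter mRNA was measured by RT-PCR with fluorescent labelling and capillary electrophoresis; gain of signal fitted against DMSO.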
human Peroxisome Proliferator-activated Receptor alpha (PPARa), PPARA (gene 5465), sequence (Q07869 whole entry, looked up, the tested form may be a part): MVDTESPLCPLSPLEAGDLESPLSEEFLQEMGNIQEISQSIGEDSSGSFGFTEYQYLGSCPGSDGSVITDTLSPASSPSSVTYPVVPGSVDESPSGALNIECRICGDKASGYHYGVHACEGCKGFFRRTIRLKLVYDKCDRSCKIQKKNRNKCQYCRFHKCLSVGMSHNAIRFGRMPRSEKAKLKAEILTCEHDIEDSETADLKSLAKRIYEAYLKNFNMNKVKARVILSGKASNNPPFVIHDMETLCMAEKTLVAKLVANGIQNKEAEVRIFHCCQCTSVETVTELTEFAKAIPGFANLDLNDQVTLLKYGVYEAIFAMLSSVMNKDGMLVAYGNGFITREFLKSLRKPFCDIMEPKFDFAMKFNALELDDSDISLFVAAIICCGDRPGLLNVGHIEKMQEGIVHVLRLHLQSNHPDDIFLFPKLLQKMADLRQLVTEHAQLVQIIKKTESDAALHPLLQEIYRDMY

In assay [10] the target is human Peroxisome Proliferator-activated Receptor delta (PPARd), PPARD (gene 5467) (UniProt Q03181). Briefly: ATG_PPARd_TRANS: Attagene TRANS-FACTORIAL HepG2 Assay for human Peroxisome Proliferator-activated Receptor delta (PPARd) (AID 2283002; active = hit-call score of the fitted dose curve at least 0.9, where 1 is the maximum). In outline:
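HepG2 cells transiently transfected with multiplexed GAL4-UAS reporter units and exogenous chimeric NR-Gal4 proteins; 24 h compound exposure. Reporter mRNA measured by RT-PCR, 6-FAM labelling, HpaI digestion and capillary electrophoresis; gain of signal versus DMSO.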

Read-out in assay [11]: Intercellular Adhesion Molecule 1 (ICAM1), ICAM1 (gene 3383)
The experiment in a line: BSK_3C_ICAM1: BioMAP Diversity Plus: 3C Assay for Intercellular Adhesion Molecule 1 (ICAM1) Biomarker Activity (AID 2283003). Particulars: primary human endothelial cells (HUVEC); actives raise or lower the signal. In outline:
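Human vascular endothelial primary cells, 3C conditions, 24 h treatment. ICAM-1 by ELISA.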

Assay [12] can be described thus: BSK_3C_Proliferation: Cell Proliferation Assessment in the BioMAP Diversity Plus: 3C Assay (AID 2283006).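 For AC50: potency may reflect either rise or fall in cell number versus DMSO.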 Particulars: primary human endothelial cells (HUVEC). In outline: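 Proliferation of human vascular endothelial primary cells after 48 h dosing, quantified as SRB-stained protein at 560 nm relative to DMSO.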
Assay [13] has as its target Peroxisome proliferator-activated receptor gamma (Homo sapiens) (UniProt P37231). The experiment in a line: ATG_PPARg_TRANS: Attagene TRANS-FACTORIAL HepG2 Assay for human Peroxisome Proliferator-activated Receptor-gamma (PPARg) (AID 2283007; active = hit-call score of the fitted dose curve at least 0.9, where 1 is the maximum). In outline: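 Transient transfection of HepG2 with GAL4-UAS-driven reporter units; chemical dosing 24 h; total RNA → oligo(dT) RT → PCR with reporter primers → 6-FAM primer extension → HpaI digest 2 h 37 C → capillary electrophoresis. Positive direction vs DMSO.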

Assay [14] addresses Nuclear receptor subfamily 1 group I member 2 (Homo sapiens) (UniProt O75469). Briefly: ATG_PXR_TRANS: Attagene TRANS-FACTORIAL HepG2 Assay for human Pregnane X Receptor (PXR) (AID 2283008; active = hit-call score of the fitted dose curve at least 0.9, where 1 is the maximum). An outline of the steps: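 HepG2 cells transiently transfected with GAL4-UAS reporter units and PXR-Gal4 chimera, exposed 24 h. Reporter mRNA quantified by RT-PCR, fluorescent labelling, HpaI digestion and capillary electrophoresis; gain of signal vs DMSO.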

The target of assay [15] is human Retinoic Acid Receptor gamma (RARg), RARG (gene 5916) (UniProt P13631). Briefly: ATG_RARg_TRANS: Attagene TRANS-FACTORIAL HepG2 Assay for human Retinoic Acid Receptor gamma (RARg) (AID 2283009; active = hit-call score of the fitted dose curve at least 0.9, where 1 is the maximum). An outline of the steps:
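HepG2, RARg-GAL4 TRANS system, 24 h exposure; reporter mRNA by RT-PCR + CE fluorescence; increase over DMSO.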

The target in assay [16] is human RAR-related Orphan Receptor gamma (RORg), RORC (gene 6097) (UniProt P51449). Briefly: ATG_RORg_TRANS: Attagene TRANS-FACTORIAL HepG2 Assay for human RAR-related Orphan Receptor gamma (RORg) (AID 2283011; active = hit-call score of the fitted dose curve at least 0.9, where 1 is the maximum). An outline of the steps:
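Transient MRTU transfection of HepG2 (TRANS format, exogenous NR-Gal4 chimera). 24 h dosing. Total RNA → oligo(dT) RT → PCR → 6-FAM labelling → HpaI cut → CE. Gain vs DMSO.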

The target of assay [17] is human Retinoic Acid Receptor beta (RARb), RARB (gene 5915) (UniProt P10826). The experiment in a line: ATG_RARb_TRANS: Attagene TRANS-FACTORIAL HepG2 Assay for human Retinoic Acid Receptor beta (AID 2283004; active = hit-call score of the fitted dose curve at least 0.9, where 1 is the maximum). In outline: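 Readout is reporter mRNA induction: RNA reverse-transcribed, PCR-amplified, FAM-labelled, HpaI-cut and resolved by capillary electrophoresis. Transiently transfected HepG2 cells carrying exogenous NR–Gal4 chimeras were dosed for 24 h; activity fitted upward relative to DMSO.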
human Retinoic Acid Receptor beta (RARb), RARB (gene 5915), sequence (P10826 whole entry, looked up, the tested form may be a part): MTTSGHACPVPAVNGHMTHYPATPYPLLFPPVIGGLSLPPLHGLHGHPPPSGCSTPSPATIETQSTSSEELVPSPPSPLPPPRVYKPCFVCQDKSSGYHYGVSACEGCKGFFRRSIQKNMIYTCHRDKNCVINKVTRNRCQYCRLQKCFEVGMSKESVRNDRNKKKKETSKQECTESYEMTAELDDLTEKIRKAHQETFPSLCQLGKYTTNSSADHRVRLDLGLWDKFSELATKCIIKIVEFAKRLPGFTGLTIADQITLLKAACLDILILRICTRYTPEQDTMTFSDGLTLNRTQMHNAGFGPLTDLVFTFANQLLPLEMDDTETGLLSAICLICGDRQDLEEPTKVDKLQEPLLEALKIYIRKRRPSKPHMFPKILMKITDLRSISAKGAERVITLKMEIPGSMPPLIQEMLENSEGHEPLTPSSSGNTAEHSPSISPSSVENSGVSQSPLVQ

Assay [18] addresses human RAR-related Orphan Receptor beta (RORb), RORB (gene 6096) (UniProt Q92753). The experiment in a line: ATG_RORb_TRANS: Attagene TRANS-FACTORIAL HepG2 Assay for human RAR-related Orphan Receptor beta (RORb) (AID 2283010; active = hit-call score of the fitted dose curve at least 0.9, where 1 is the maximum). In outline: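 In this TRANS-format test, human HepG2 cells express chimeric NR-Gal4 fusion proteins driving GAL4-UAS reporters. After 24 h dosing, reporter transcripts are measured by fluorescent RT-PCR/capillary electrophoresis, with DMSO as negative control.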

Assay [19] is described as follows: BSK_3C_TissueFactor: BioMAP Diversity Plus: 3C Assay for Tissue Factor Biomarker Activity (AID 2282997). Particulars: BioMAP 3C HUVEC, tissue factor biomarker readout; actives raise or lower the signal. In outline:
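Human vascular primary cells (umbilical vein endothelium) received test chemical; Tissue Factor was determined by ELISA at 24 h, and both gain and loss of signal versus DMSO were fitted.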

Where “and” joins values, the source holds several entries; their conditions need not be identical. Identical values can stand only once. Inconclusive results are not listed. Where a structure was tested more than once in an assay, its records may differ in their call. Calls of active or inactive are those of the source. Rule for the calls, unless noted: active = hit-call score of the fitted dose curve at least 0.9, where 1 is the maximum; inactive = score below 0.9.

human Peroxisome Proliferator-activated Receptor delta (PPARd), PPARD (gene 5467), sequence (Q03181 whole entry, looked up, the tested form may be a part): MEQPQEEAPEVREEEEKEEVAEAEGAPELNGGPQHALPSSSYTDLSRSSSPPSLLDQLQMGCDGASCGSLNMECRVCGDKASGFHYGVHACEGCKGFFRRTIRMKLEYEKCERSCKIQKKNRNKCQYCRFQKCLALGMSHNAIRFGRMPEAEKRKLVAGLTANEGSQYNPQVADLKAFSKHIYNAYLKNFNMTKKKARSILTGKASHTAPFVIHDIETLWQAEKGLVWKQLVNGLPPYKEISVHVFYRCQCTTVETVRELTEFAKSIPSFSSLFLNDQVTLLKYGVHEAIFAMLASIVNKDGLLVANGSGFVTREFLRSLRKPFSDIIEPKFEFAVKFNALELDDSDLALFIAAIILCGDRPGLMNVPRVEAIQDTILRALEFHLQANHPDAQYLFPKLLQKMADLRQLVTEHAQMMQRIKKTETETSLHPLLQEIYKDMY
Cellular tumor antigen p53 (Homo sapiens), sequence (P04637 whole entry, looked up): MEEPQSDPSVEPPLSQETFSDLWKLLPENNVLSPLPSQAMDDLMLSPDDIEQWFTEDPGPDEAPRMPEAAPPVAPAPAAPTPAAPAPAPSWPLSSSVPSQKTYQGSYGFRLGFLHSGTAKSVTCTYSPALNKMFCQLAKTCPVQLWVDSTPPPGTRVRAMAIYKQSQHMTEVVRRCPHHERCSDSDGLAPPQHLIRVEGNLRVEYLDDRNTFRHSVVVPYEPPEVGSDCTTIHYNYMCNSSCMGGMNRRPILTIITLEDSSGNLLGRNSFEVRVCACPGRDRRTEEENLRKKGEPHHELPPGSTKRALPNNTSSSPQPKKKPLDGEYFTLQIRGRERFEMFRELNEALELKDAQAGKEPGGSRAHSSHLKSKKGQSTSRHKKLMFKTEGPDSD
Peroxisome proliferator-activated receptor gamma (Homo sapiens), sequence (P37231 whole entry, looked up, the tested form may be a part): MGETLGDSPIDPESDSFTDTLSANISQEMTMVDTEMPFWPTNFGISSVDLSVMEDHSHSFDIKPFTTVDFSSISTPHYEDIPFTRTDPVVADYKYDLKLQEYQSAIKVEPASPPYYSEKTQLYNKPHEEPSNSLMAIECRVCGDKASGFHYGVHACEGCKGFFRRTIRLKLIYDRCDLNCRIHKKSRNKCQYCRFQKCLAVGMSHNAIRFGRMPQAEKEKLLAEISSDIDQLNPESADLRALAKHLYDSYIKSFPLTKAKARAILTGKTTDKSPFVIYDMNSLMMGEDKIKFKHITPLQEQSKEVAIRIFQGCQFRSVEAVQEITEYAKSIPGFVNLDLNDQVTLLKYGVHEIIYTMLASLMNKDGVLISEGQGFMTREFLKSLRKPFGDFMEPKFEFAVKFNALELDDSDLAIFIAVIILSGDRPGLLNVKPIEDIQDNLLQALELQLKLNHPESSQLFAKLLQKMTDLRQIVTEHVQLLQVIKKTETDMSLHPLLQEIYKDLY
Myc proto-oncogene protein (Homo sapiens), sequence (P01106 whole entry, looked up): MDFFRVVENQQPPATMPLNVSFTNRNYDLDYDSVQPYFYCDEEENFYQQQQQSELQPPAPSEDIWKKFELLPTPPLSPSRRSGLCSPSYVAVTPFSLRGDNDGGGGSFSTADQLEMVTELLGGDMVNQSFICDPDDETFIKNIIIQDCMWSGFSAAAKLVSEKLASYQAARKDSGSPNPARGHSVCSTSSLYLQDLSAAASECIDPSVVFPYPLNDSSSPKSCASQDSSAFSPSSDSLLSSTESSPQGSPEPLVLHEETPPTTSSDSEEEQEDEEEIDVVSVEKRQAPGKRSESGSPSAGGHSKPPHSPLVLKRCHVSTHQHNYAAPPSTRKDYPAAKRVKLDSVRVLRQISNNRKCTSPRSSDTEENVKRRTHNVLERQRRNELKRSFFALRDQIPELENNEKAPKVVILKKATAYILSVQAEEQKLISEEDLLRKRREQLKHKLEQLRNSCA
human RAR-related Orphan Receptor beta (RORb), RORB (gene 6096), sequence (Q92753 whole entry, looked up, the tested form may be a part): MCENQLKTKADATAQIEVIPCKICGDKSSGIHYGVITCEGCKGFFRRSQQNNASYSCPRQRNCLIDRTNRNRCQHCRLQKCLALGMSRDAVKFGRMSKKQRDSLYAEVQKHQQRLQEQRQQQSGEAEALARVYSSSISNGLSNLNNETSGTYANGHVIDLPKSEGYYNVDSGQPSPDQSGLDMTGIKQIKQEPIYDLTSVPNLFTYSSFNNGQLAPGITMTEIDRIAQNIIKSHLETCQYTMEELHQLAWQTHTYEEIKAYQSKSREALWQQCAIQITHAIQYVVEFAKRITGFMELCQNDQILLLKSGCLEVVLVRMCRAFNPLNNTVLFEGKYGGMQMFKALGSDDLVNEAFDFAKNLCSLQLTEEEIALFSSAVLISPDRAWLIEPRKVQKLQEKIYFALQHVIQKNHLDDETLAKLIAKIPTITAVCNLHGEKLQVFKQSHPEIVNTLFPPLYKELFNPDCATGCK
human RAR-related Orphan Receptor gamma (RORg), RORC (gene 6097), sequence (P51449 whole entry, looked up, the tested form may be a part): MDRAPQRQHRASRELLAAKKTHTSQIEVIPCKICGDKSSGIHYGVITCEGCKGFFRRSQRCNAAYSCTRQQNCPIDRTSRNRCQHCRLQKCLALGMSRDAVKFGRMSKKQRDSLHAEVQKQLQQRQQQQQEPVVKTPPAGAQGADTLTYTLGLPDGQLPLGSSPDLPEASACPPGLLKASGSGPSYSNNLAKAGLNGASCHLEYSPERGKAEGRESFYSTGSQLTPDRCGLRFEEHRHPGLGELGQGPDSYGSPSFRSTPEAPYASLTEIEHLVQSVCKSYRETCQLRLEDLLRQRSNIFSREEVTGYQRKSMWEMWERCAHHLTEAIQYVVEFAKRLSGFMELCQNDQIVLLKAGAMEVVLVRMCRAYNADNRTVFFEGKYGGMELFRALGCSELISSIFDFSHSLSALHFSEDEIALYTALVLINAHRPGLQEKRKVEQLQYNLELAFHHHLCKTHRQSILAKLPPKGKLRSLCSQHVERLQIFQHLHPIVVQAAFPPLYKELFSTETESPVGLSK
Nuclear receptor subfamily 1 group I member 2 (Homo sapiens), sequence (O75469 whole entry, looked up, the tested form may be a part): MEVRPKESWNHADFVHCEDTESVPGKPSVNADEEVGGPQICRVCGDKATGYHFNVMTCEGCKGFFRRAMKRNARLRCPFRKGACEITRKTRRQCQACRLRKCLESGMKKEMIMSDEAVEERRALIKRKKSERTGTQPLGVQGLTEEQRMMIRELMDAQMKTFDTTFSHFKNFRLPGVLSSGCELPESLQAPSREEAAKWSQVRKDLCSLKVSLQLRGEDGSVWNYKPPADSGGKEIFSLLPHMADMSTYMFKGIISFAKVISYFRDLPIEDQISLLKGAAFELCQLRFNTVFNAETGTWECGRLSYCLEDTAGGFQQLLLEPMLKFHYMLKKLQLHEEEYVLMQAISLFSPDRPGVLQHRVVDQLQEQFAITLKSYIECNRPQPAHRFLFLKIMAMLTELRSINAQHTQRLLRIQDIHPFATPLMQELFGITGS
human Retinoic Acid Receptor gamma (RARg), RARG (gene 5916), sequence (P13631 whole entry, looked up, the tested form may be a part): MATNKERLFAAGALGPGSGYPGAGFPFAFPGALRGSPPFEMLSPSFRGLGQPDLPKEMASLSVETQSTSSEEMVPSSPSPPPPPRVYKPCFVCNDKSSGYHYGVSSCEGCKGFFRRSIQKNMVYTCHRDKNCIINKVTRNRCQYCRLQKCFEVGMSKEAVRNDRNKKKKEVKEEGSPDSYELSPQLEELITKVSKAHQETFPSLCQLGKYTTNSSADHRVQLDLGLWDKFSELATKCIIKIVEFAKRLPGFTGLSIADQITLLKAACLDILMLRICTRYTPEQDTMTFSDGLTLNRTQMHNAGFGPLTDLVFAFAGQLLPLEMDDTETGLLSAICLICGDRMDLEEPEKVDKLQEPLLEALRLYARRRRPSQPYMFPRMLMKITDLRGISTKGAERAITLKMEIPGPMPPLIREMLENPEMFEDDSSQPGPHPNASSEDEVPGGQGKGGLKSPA

As for `O=C(O)C1(C(=O)Nc2ccc(Cl)cc2Cl)CC1`, the outcome in assay [1], in [2], in [4], in assay [5], in assay [6] and in [7] was inactive. The result in assay [8], in assay [9], in assay [10], in assay [11], in assay [14] and in [15] was inactive. In addition, the compound was classed as inactive in assay [16]. The results for the AC50 in assay [3], in assay [12] and in assay [13] were 30.4 µM (active), 32 µM (active) and 35.1 µM (active), respectively.
Consider `COC(=O)c1ccc(CNS(C)(=O)=O)cc1S(=O)(=O)NC(=O)Nc1nc(OC)cc(OC)n1`, for which the call in assay [1], in assay [2], in assay [3], in [4], in [5] and in [7] was inactive. The outcome in assay [8], in assay [9], in assay [11], in assay [17], in [12] and in assay [13] was inactive. For the same compound, the compound was classed as inactive in [14], in [18] and in assay [16].
Regarding `CCSC(=O)N(CC(C)C)CC(C)C`, the compound was called inactive in [1], in assay [2], in assay [3], in assay [4], in assay [5] and in [7]. Moreover, the result in [8], in assay [11], in [17], in assay [12], in assay [13] and in [16] was inactive.
Consider `S=C(S)NCCNC(=S)S.[Mn+2].[S-]C([S-])=NCCN=C([S-])[S-].[Zn+2]`, for which the result in assay [1], in assay [3], in assay [4], in [7], in assay [8] and in assay [9] was inactive. The result in assay [11], in assay [12], in assay [13], in assay [14], in [18] and in assay [16] was inactive. Further, the AC50 in [7] was 7.78 µM (active) and 7.28 µM (active) and 10 µM (active); in assay [14] it was 12 µM (active) and 18.7 µM (active).
`CCOC(=O)C(C)Oc1ccc(Oc2cnc3cc(Cl)ccc3n2)cc1` (stereo unspecified): the call in assay [1], in assay [3], in assay [4], in [7], in [8] and in assay [9] was inactive. Also, the result in [11], in assay [12], in [13], in assay [14], in assay [15] and in assay [18] was inactive. Also, in [16], the call was inactive.
Take `CCCN(CCC)C(=O)SCC`: the result in [1], in assay [3], in assay [4], in [5], in assay [19] and in assay [7] was inactive. The result in [8], in assay [9], in [11], in assay [12], in assay [13] and in [14] was inactive. The outcome in assay [18] and in assay [16] was inactive.
As for `CC(=O)[C@H]1CC[C@H]2[C@@H]3CCC4=CC(=O)CC[C@]4(C)[C@H]3CC[C@]12C`, the outcome in assay [1], in assay [3], in [4], in [5], in assay [7] and in assay [9] was inactive. For the same compound, the compound was called inactive in [10], in assay [11] and in assay [13]. Also, the half-maximal activity concentration (AC50) in assay [3] is 33.4 µM (active) and 16.3 µM (active); in assay [8] it was 25.9 µM (active); in [10], 136 µM (active); in assay [12], 3.36 µM (active); in [14] it was 2.54 µM (active) [middle of 4 runs].
As for `CCCCC(CC)COC(=O)c1ccccc1C(=O)O` (stereo unspecified), the outcome in assay [1], in assay [4], in assay [5], in assay [6], in [7] and in [8] was inactive. The compound was called inactive in assay [9], in [10], in assay [11], in [12], in assay [14] and in assay [16]. Also, the AC50 in [3] was 21.9 µM (active).
